# Screens (PubChem BioAssay)
# N-glyco inh: increase of ERlucT glycosylation luciferase signal, primary screen, N-linked glycosylation inhibitor project, D54 ERlucT cells, luminescence, set 2. 360,000 tested, 0.23% active. reporter increase, % at 12.5 µM. D54 ERlucT glycosylation luciferase reporter, 24 h; percent of 100 nM tunicamycin response;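 active means mean luciferase reporter signal, scaled so untreated is 0 and the glycosylation-blocking control 100, at or above a set limit in every replicate; inconclusive means mean reaches the limit but not every replicate does; inactive means mean below the limit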;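 further: luciferase carries N-glycosylation sites so blocking glycosylation raises the light; 0% = median of neutral control wells and 100% = median of 100 nM tunicamycin wells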
# Rtt109 Vps75: inhibitors of C. albicans Rtt109/Vps75 HAT, primary screen, biochemical, ThioGlo CoA-SH fluorescence, plate reader; purified Rtt109/Vps75, 4 h; inhibition, % at 34.9 µM; 330,000 tested, 0.16% active;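 active means inhibition of at least 50% in every replicate; inconclusive means best replicate reaches 50% inhibition but some replicates fall short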
# Target sequence (Q5AAJ8 whole entry, looked up): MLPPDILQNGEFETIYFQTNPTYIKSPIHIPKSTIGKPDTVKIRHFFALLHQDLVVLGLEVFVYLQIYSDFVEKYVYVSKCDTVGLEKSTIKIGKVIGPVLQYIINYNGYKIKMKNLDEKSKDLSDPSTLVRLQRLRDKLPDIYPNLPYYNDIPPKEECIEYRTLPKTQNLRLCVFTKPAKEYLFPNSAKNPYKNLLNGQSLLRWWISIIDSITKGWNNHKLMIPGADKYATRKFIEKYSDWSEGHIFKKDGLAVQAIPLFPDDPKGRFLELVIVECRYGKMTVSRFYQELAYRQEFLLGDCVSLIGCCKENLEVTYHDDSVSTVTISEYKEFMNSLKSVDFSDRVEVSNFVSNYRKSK
# DENV2 CPE: inhibitors of DENV2 cytopathic effect, primary screen, cell-based, plate reader, single concentration | DENV2-infected cells, cytopathic effect rescue | CPE inhibition, % at 9.99 µM | 350,000 tested, 1.7% active; in the data active means CPE inhibition above about 20%, passing the limit was not always enough; inconclusive means no clear call, values can overlap the other calls; tested in BHK-21 cells;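 further: 0% = median of neutral control wells and 100% = median of positive control wells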
# PglD DTNB: C. jejuni PglD acetyltransferase inhibitors, primary screen, biochemical, DTNB colorimetric, single point | UDP-N-acetylbacillosamine N-acetyltransferase PglD (Campylobacter jejuni) | purified PglD enzyme, DTNB colorimetric CoA detection | inhibition, % at 12.5 µM | 360,000 tested, 0.098% active; in the data active means inhibition above about 16%, passing the limit was not always enough; inconclusive means no clear call, values can overlap the other calls
# * = called active by the depositor; u = inconclusive; x = no result shown; ! = repeats disagree. The entries come from a sample that favours hits as a whole.
SMILES,N-glyco inh,Rtt109 Vps75,DENV2 CPE,PglD DTNB
C[C@@H]1CN([C@@H](C)CO)C(=O)c2cccc(NC(=O)CCCCCC(=O)Nc3ccccc3N)c2O[C@H]1CN(C)C(=O)Nc1ccc(F)cc1,x,x,49*,x
C[C@H]1CN([C@@H](C)CO)C(=O)c2cccc(NC(=O)c3nc4ccccc4s3)c2O[C@@H]1CN(C)C(=O)NC1CCCCC1,x,x,0,4
COCC(=O)N1[C@H](C#N)[C@H](c2ccccc2-c2cccc(OC)c2)[C@@H]1CO,x,x,-12,x
C[C@@H]1CCCCO[C@H](CN(C)C(=O)Nc2ccc(F)cc2)[C@H](C)CN([C@@H](C)CO)C(=O)c2cc(NS(=O)(=O)c3ccc(Cl)cc3)ccc2O1,x,x,-3,7
COc1ccccc1S(=O)(=O)N[C@@H]1CC[C@@H](CC(=O)NCc2cc(F)cc(F)c2)O[C@@H]1CO,x,x,5,x
C[C@@H]1CCCCO[C@@H](CN(C)Cc2ccncc2)[C@@H](C)CN([C@H](C)CO)C(=O)c2cc(NS(=O)(=O)c3ccc(Cl)cc3)ccc2O1,x,x,5,-1
C[C@H]1CCCCO[C@@H](CN(C)Cc2ccccc2)[C@@H](C)CN([C@@H](C)CO)C(=O)c2cc(NC(=O)NC3CCCCC3)ccc2O1,x,x,17,2
Cn1c(=O)n(C)c2cc(NS(=O)(=O)c3ccc4c(c3)CCCC4)ccc21,37*,17,x,8
C/C=C/c1ccc([C@@H]2[C@@H](CO)N(C(=O)NCCC)[C@H]2CN(C)C(=O)CC)cc1,x,x,78*,0
C[C@@H]1CCCCO[C@@H](CN(C)Cc2ccc(Cl)c(Cl)c2)[C@@H](C)CN([C@H](C)CO)C(=O)c2cc(N(C)C)ccc2O1,x,x,4,-6
COc1ccc2c(c1)[C@H]1[C@H](CO2)[C@H](c2ccccc2)[C@]2(C)C(=O)Nc3ccc(C)cc3C(=O)N12,58*,6,-7,0
Cc1cccc(-c2ccc([C@H]3[C@@H](CO)N4CCCCN(S(=O)(=O)c5cccc(C)c5)C[C@H]34)cc2)c1,x,x,55*,3
C[C@@H]1CN([C@H](C)CO)C(=O)Cc2cc(NC(=O)NC3CCCCC3)ccc2O[C@H]1CN(C)CC1CCCCC1,x,x,25*,2
CO[C@H]1CN(C)C(=O)c2cc(NC(=O)C3CC3)ccc2OC[C@@H](C)N(C(=O)CN2CCOCC2)C[C@@H]1C,x,x,-4,0
CCOC(=O)c1c(C)[nH]c(/C(C)=N/O)c1C,-1,-5,x,-8
CO[C@H]1CN(C)C(=O)c2cc(NS(C)(=O)=O)ccc2OC[C@@H](C)N(C(=O)CN(C)C)C[C@@H]1C,x,x,-2,1
O=C(NCC(c1ccco1)N1CCc2ccccc21)c1c(F)cccc1F (stereo not drawn),0,-7,63*,-2
CC(=O)N(C)C[C@@H]1Oc2ncc(C#CC(C)(C)O)cc2C(=O)N([C@@H](C)CO)C[C@@H]1C,x,x,-8,3
CN(C)CCCNC(=O)OC1CC2CC1[C@H]1CCCCN1C2=O (stereo partly drawn),x,x,48*,x
C[C@H](CO)N1C[C@H](C)[C@@H](CN(C)C(=O)Nc2ccc3c(c2)OCO3)Oc2c(NS(=O)(=O)c3ccc(F)cc3)cccc2C1=O,3,5,48*!,3
C#CCOCCOCCOCCNc1nc(N2CCN(C(=O)Cn3cc(CCO)nn3)CC2)nc(N2CCN(C(=O)[C@H]([C@@H](C)O)n3cc(CCCCN)nn3)CC2)n1,0,-5,21*,-3
C[C@@H]1CN([C@@H](C)CO)C(=O)c2cc(NS(=O)(=O)c3cccs3)ccc2O[C@@H](C)CCCCO[C@@H]1CN(C)S(=O)(=O)c1cn(C)cn1,x,x,34*,-3
C[C@H]1CN([C@@H](C)CO)C(=O)c2cc(-c3cccc(C#N)c3)cnc2O[C@H]1CN(C)C(=O)C1CCC1,x,x,10,-1
O=C(/C=C/c1cn(CC(O)CN2CCCCC2)c2ccccc12)c1ccccc1 (stereo not drawn),4,53*,27*,x
CN(C)S(=O)(=O)c1ccc(Cl)c(NC(=O)CSc2nnnn2-c2ccc(O)cc2)c1,-2,-2,-1,x
SMILES,N-glyco inh,Rtt109 Vps75,DENV2 CPE,PglD DTNB
COC(=O)[C@H](CC(C)C)NC(=O)CC[C@H]1O[C@@H](n2cc(C)c(=O)[nH]c2=O)C[C@@H]1O,0,x,70*,-3
CO[C@H]1CN(C)C(=O)c2cc(NC(=O)c3cc(C)on3)ccc2OC[C@@H](C)N(C(=O)C2CC2)C[C@@H]1C,x,x,2,-3
O=C(NCCN1CCCCC1)c1cccc2c1C(=O)c1ccc(N3CCCC3)cc1S2(=O)=O,-2,9,17,4
Cc1noc(C)c1S(=O)(=O)Nc1ccc2c(c1)CC(=O)N([C@H](C)CO)C[C@@H](C)[C@@H](CN(C)C(=O)NC(C)C)O2,x,x,46*,2
Cc1cccc2c(N)c3c(nc12)N(C)CC3,30*,0,-1,-6
COc1ccccc1-c1nnc2sc(-c3ccc(N(C)C)cc3)nn12,9,-6,42*,-11
CCC1(CC)Cc2ccccc2-c2[nH]c(=S)[nH]c(=O)c21,0,10,0,x
Cc1ccccc1S(=O)(=O)N1CC[C@@H]2[C@H](CO)Nc3ccc(-c4ccccc4F)cc3[C@@H]21,x,x,43*,0
C[C@H](CO)N1C[C@H](C)[C@H](CN(C)Cc2ccncc2)Oc2ncc(C3=CCCCC3)cc2C1=O,x,x,-7,-1
C[C@@H]1CN([C@H](C)CO)S(=O)(=O)c2ccc(C#CC(C)(C)O)cc2O[C@H]1CN(C)C(=O)C1CCCCC1,x,x,14,0
N#C[C@H]1[C@H](c2ccc(-c3cccc(F)c3)cc2)[C@@H](CO)N1c1nc(-c2ccccc2)cs1,x,x,38*,x
Cc1cc(=O)oc2cc(OCC(=O)NC3CC(C)(C)NC(C)(C)C3)ccc12,3,12,4,3
Cc1cccc(-c2ccc([C@H]3[C@H]4CN(S(=O)(=O)c5cccc(C)c5)CCCCN4[C@H]3CO)cc2)c1,x,x,29*,-1
CC12CCC(=O)N1C(C(=O)Nc1ccc(S(=O)(=O)N3CCCCC3)cc1)CS2 (stereo not drawn),-3,-1,32*,x
Cc1cc(NC(=O)Cn2c(=O)oc3ccc(Cl)cc32)no1,1,-2,45*,0
Cn1cnc(S(=O)(=O)N2C[C@@H](O)COC[C@@H]3O[C@@H](CC(=O)NCc4ccc(F)cc4)CC[C@H]32)c1,x,x,-5,3
CNC[C@H]1OCCCC[C@@H](C)Oc2ccc(NS(=O)(=O)c3ccc(C)cc3)cc2C(=O)N([C@H](C)CO)C[C@@H]1C,x,x,30*,2
O=C(C1=C[C@@H](c2ccc3c(c2)OCO3)C[C@@H](OCCCCO)O1)N1CCN(Cc2ccc3c(c2)OCO3)CC1,-2,14,-4,2
CN(C)CC(=O)N1[C@@H]2c3cccc(=O)n3C[C@H]1[C@H](CO)[C@H]2C(=O)NCc1ccccc1,x,x,20*,8
OC1CCCCC1,0,5,67*,-2
